Screens: PubChem BioAssay, National Center for Advancing Translational Sciences (NCATS)
Most compounds without a hit are left out; they make up all but 18% or so of the library.
TDP1 block: TDP1 (human) enzyme inhibition. Potency, µM (series often up to 130 µM), without a hit: top-dose activity change, negative = inhibition, most hits filed as inhibitors. 0.28% of 350,000 active. recombinant TDP1, AlphaScreen DNA substrate cleavage. AID 485290. Q9NUW8; further: potency means the concentration at half of the fitted maximal effect; on the % scale 0 is the no-effect control and ±100 the full control effect; nearly all actives have a fitted effect of over 40% in size
Target sequence (Q9NUW8 whole entry, looked up): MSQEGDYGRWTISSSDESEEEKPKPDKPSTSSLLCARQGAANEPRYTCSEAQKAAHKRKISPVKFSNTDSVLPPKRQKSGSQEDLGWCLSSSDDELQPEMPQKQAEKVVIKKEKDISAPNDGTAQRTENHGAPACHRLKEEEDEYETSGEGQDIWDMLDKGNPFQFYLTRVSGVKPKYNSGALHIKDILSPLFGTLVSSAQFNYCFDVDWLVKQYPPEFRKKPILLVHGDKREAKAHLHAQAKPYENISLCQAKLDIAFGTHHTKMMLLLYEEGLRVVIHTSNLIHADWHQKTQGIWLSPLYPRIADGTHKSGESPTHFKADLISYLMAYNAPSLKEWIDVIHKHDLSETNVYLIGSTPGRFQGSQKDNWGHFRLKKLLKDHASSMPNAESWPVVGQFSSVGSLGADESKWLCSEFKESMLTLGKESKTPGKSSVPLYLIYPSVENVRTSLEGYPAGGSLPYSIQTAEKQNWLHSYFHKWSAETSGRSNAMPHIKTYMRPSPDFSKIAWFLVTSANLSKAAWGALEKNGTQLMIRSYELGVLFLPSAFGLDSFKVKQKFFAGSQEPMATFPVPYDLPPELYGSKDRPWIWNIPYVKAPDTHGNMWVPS
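Steps: enzyme plus compound, 15 min RT; add biotin/phosphotyrosine-FITC oligonucleotide (15 nM final), react 5 min; add donor/acceptor beads (10 ug/ml final), 10 min; read AlphaScreen. Tdp1 at 1 nM final.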
HepG2 tox: kills HepG2 cells in TGF-b inhibitor counter-screen. HepG2 CAGA-GFP viability, ATP luminescence, 18 h. Potency, µM (titrated, usually from 46.1 µM), for inactives: at the top dose activity change, negative = cytotoxicity, most hits filed as cytotoxic. 0.76% of 410,000 active. AID 588856; further: potency means the concentration at half of the fitted maximal effect
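CellTiter-Glo luminescence gave cytotoxicity after 18 hours at 37 degrees C. The cells were HepG2 CAGA-GFP in 1% FBS DMEM, stimulated with 500 pg/mL TGF-beta after compound addition. %Activity was normalised to no-cell wells (complete cell-killing) and DMSO (no toxicity), and curves were fitted and classified.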
IL-1B inflam inh: inflammasome signaling inhibition, IL-1 beta readout | activity change, % at 57.5 µM | AID 743279 | THP-1 LPS/ATP IL-1B secretion, AlphaLISA, 16 h; stronger effect = lower value | 4.7% of 360,000 active; in the data active means activity change below about -50%; inconclusive means mostly about -30% to -49%; further: on the % scale 0 is the no-effect control and ±100 the full control effect
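Secreted IL-1B measured by AlphaLISA bead assay after 16 h compound exposure of THP-1 cells; compounds (final up to 57.5 uM) added 1 h before LPS (250 ng/mL) and ATP (1.25 mM) stimulation; lower signal means less secretion.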
TDP1 cell noCPT: qHTS for Inhibitors of human tyrosyl-DNA phosphodiesterase 1 (TDP1): qHTS in cells in absence of CPT | DT40 Tdp1-/- hTDP1 cells, no CPT, ATP luminescence, 48 h | Potency, µM (titrated, usually from 46.2 µM), without a hit: at the top dose activity change, negative = growth inhibition, usual class: inhibitors | 15% of 420,000 active | AID 686978, 2013; further: potency means the concentration at half of the fitted maximal effect; on the % scale 0 is the no-effect control and ±100 the full control effect; nearly all actives have a fitted effect of over 55% in size
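Compound effects on proliferation are scored in DT40 Tdp1-/-;hTDP1 cells in the absence of CPT. ATP levels (CellTiter-Glo luminescence) are recorded after a ≥48 hr, 37 °C incubation.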
TGFb inhibitor: blocks TGF-b signaling; HepG2 CAGA-GFP TGF-b/SMAD3 reporter, GFP fluorescence, 18 h; TGF-beta stimulated, 500 pg/mL final; Potency, µM (highest dose often 46.1 µM), for inactives: top-dose activity, negative = inhibition, usual class: inhibitors; 1.2% of 410,000 active; AID 588855; further: potency means the concentration at half of the fitted maximal effect; on the % scale 0 is the no-effect control and ±100 the full control effect; nearly all actives have a fitted effect of over 65% in size
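TGF-beta reporter screen: HEPG2 CAGA-GFP, 1% FBS, 500 pg/mL TGF-beta final, 18 h; per-cell GFP summed per well; curves fitted and categorized by class.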
TDP1 cell CPT: DT40-hTDP1 cell growth loss with CPT. chicken DT40 Tdp1-/-;hTDP1 cells + 20 nM CPT, ATP luminescence, 48 h. AID 686979. Potency, µM (titrated, usually from 46.2 µM), for the others: top-dose activity change, negative = growth inhibition, most hits filed as inhibitors. 12% of 420,000 active; further: potency means the concentration at half of the fitted maximal effect; on the % scale 0 is the no-effect control and ±100 the full control effect; nearly all actives have a fitted effect of over 55% in size
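Chicken DT40 Tdp1-/- cells complemented with human TDP1, 400 cells/well, exposed to compounds plus 20 nM camptothecin for at least 48 h at 37 C; viability read as ATP content by CellTiter-Glo luminescence.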
Active calls of the source: *; ? = inconclusive; · = not tested or not shown; [ ] = remark or other dose. Unless noted, the call rests on the fitted dose curve; in most records, active means well fitted curve in the direction sought with a large enough effect; inconclusive means small, poorly fitted or top-dose-only effect, or another doubt; inactive means no such curve, though single readings can be large; an effect the other way counts as inactive or inconclusive.

SMILES	TDP1 block	HepG2 tox	IL-1B inflam inh	TDP1 cell noCPT	TGFb inhibitor	TDP1 cell CPT
O=C(Cc1ccccc1)NC1CCN(C(=O)c2ccc([N+](=O)[O-])cc2)CC1	·	-5%	2	-13%	3%	-2%
O=[N+]([O-])c1ccccc1S(=O)(=O)NCc1cccnc1	1%	-7%	-7	21µM*	-1%	8.9µM*
COc1ccc(C(CNC(=O)COc2ccc(Cl)c(C)c2)N2CCOCC2)cc1 (centres undefined)	-3%	-28%	·	?	?	21µM*
Cc1cccc(NC(=O)c2cnn3ccccc23)c1C	3%	-7%	-53*	2.1µM*	-2%	1.6µM*
COc1ccc(/C=C\C(=O)c2c(O)ccc3c(C)cc(=O)oc23)cc1	0%	-68%	-18	23µM*	?	-28%
COc1ccccc1C1C=C(c2ccc(F)cc2)Nc2nc(-c3ccc(Cl)cc3)nn21 (centres undefined)	·	-17%	·	16µM*	-13%	21µM*
O=C(CSc1nnnn1-c1ccc(O)cc1)c1cc2ccccc2o1	5%	-33%	5	?	-24%	13µM*
COc1ccc2[nH]c3c(c2c1)CCN1C(=O)N([C@@H](C)C(=O)NCCc2ccc(F)cc2)C(=O)[C@]31C	·	-55%	-23	7.3µM*	?	23µM*
CCOC(=O)c1cc2c(=O)n3ccccc3nc2n(CC2CCCO2)c1=NC(=O)c1ccccc1OCC (centres undefined)	6%	-28%	·	15µM*	-17%	16µM*
COc1cc(C(=O)Oc2ccc3ccc(O)cc3c2)cc(OC)c1OC	4%	22µM*	34	?	?	-13%
O=C(COc1ccccc1F)Nc1ccc2oc(-c3cccc(Cl)c3)nc2c1	-7%	1%	·	-6%	-2%	-12%
COc1cc(OC)c(N(C)C(=O)c2cn(C)c(=O)c3cc(OC)c(OC)cc23)cc1Cl	-1%	-26%	14	?	1%	?
COC(=O)c1ccc(-c2nc3ccccc3o2)cc1	0%	·	·	·	·	·
CCOC(=O)c1ccc(-n2c(-c3ccco3)nc3ccccc3c2=O)cc1	7%	14%	10	18µM*	-5%	12µM*
Cc1cc(C)c2nccc(/C=C/c3ccc(N(C)C)cc3)c2c1	·	-20%	·	10µM*	-15%	11µM*
COc1cc(/C=N\NC(=O)c2c(C)nc3cc(C)ccn23)ccc1O	-2%	-4%	-1	-2%	-2%	29%
CCC(C)C(=O)Nc1nc(C)c(-c2csc(Nc3cc(Cl)ccc3OC)n2)s1 (centres undefined)	3%	-27%	7	10µM*	-2%	15µM*
CCn1c(=O)n(CC)c2cc(N3CCCC3)c(NC(=O)c3cc(Br)ccc3OC)cc21	10%	-16%	-14	?	-31%	?
Cc1ccc2cc(C#N)c(N3CCCN(C(=O)c4cnccn4)CC3)nc2c1	·	12%	-9	?	-4%	?
CCOc1ccc(C(C)C)cc1S(=O)(=O)Nc1cccc(-c2ccc(N3CCOCC3)nn2)c1	7%	-14%	·	15µM*	-5%	?
Cc1cc(Cl)ccc1OCC(=O)N1CCOc2ccc(CN3C[C@@H](C)O[C@@H](C)C3)cc2C1	·	·	·	?	·	-3%[9.04 µM]
O=C(COc1nsnc1N1CCOCC1)Nc1ccc([N+](=O)[O-])cc1	0%[0.0935 µM]	-16%	-13	23µM*	8%	29µM*
CN(C)S(=O)(=O)c1cccc(NC(=O)COC(=O)c2cn(-c3ccccc3)nc2-c2ccccc2)c1	0%	2%	-21	21µM*	-2%	?
Cc1noc(C)c1C(=O)N1CCC2(CC1)CN(c1ccccn1)C2	·	·	·	-3%	·	4%
Cc1cccc(NC(=O)C2CCN(S(=O)(=O)c3c(C)noc3/C=C/c3ccco3)CC2)c1C	0%	-16%	·	-9%	-22%	-16%
SMILES	TDP1 block	HepG2 tox	IL-1B inflam inh	TDP1 cell noCPT	TGFb inhibitor	TDP1 cell CPT
Cc1cccc(C)c1N1CCN(c2ccc3nnc(C(F)(F)F)n3n2)CC1	7%	-5%	-19	21µM*	?	21µM*
CCc1ccccc1Nc1ncnc2c1cnn2-c1ccc(C)cc1C	4%	-30%	·	18µM*	?	?
CN(C)CCCN1c2ccc(O)cc2Sc2ccc(Cl)cc21	·	-41%	-30	?	-11%	?
Cc1cc(NC(=O)c2ccc(S(=O)(=O)N3CCCC3)cc2)nc2c1c(=O)oc1ccccc12	3%	-25%	2	10µM*	-7%	7.3µM*
CCC1(C)Cc2c(sc3c2c(=O)n(C)c2nnc(SCc4ccccc4)n32)CO1 (centres undefined)	0%	2%	-2	?	3%	18µM*
O=c1cc(CN2CCCCC2)c2ccccc2o1	·	-34%	24	-4%	-16%	-6%
O=C(CCN1C(=O)c2ccccc2S1(=O)=O)Nc1ccccc1F	5%	-2%	-60*	24%	0%	-9%
Oc1cccc(C(Nc2nccs2)c2ccc3cccnc3c2O)c1 (centres undefined)	9%	-26%	-107*	4.6µM*	14µM*	3.7µM*
CCN(CC(=O)Nc1ccc(OC)cc1)CC(=O)Nc1sc2c(c1C(=O)OC)CCCC2	0%[56.1 µM]	-23%	14	?	?	?
COC(=O)c1cc(=O)n(Cc2ccc(F)cc2)c(=Nc2ccccc2)s1	5%	-40%	?	?	?	?
COc1ccc(-c2nc(SCC(=O)Nc3ccc4c(c3)OCO4)c(-c3ccc(OC)cc3)[nH]2)cc1	-4%[12.3 µM]	-78%	·	-27%	?	-19%
O=C(O)c1sccc1S(=O)(=O)Nc1ccc(Cl)cc1	4%	·	·	·	·	·
O=C(N/N=C/c1cccc([N+](=O)[O-])c1)c1cc2c(ccc3ccccc32)o1	?	1%	-8	?	17%	-28%
CC1(C)COCN1S(=O)(=O)c1ccc(C(=O)Nc2nnc(-c3ccc(Cl)s3)o2)cc1	2%	-5%	61	4.5µM*	-9%	4µM*
